66 compounds from PubChem BioAssay AID652154 (Broad Institute, 2013) can be followed below.

Out of some 360,000 compounds screened, about 4,200 (1.2%) were called active. The entries come from a sample that favours actives as a whole. Unmarked numbers belong to inactive results.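 Rule for the calls: active = mean replicate inhibition at least 60% with every replicate also reaching 60%; inconclusive = only one of the two criteria is met; inactive = mean below 60% and not all replicates reaching 60%.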

A short description of the assay: inhibitors of PAX8-driven TPO luciferase reporter, primary screen, RMG-I cells, single concentration (AID 652154).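 Note: luciferase light reporting Pax8 driven TPO promoter activity; plate controls were median of neutral control wells for no effect and mitoxantrone controls for full effect.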 The conditions noted are these: SteadyGlo, 24 h, at 12.6 µM, hits give high values. A general note: In a reporter assay the amount or activity of a reporter protein is the signal.
In general, inhibition refers to the change of the read-out against control, counted positive when it falls. As for `C[C@H]1CCCCO[C@H](CN(C)C(=O)NC2CCCCC2)[C@@H](C)CN([C@@H](C)CO)C(=O)c2cc(NC(=O)Nc3ccc4c(c3)OCO4)ccc2O1`, the inhibition is 66.1% (active).
The figure for `Cc1ccc(S(=O)(=O)CCC(=O)Nc2nnc(CC(C)C)s2)cc1` is 82.8% (active).
`COc1ccccc1-n1c(SCC(=O)Nc2cccc(C(=O)O)c2)nnc1-c1ccccc1O`: the inhibition was 19%.
The figure for `C[C@@H]1CCCCO[C@H](CN(C)Cc2ccncc2)[C@@H](C)CN([C@H](C)CO)C(=O)c2cc(NC(=O)CCCN(C)C)ccc2O1` is -4.23%.
The value for `O=C(NC1CCC1)[C@@H]1[C@@H](CO)[C@@H]2Cn3c(ccc(/C=C/c4ccccc4)c3=O)[C@@H]2N1Cc1ccncc1` was 7.46%; that for `COc1ccc(C(=NN)c2ccc(OC)cc2)cc1` was -68%.
The value for `CNC(=O)C[C@H]1CC[C@@H]2[C@@H](COc3ccc(NC(=O)c4ccc(F)c(F)c4)cc3C(=O)N2C)O1` was -18.3%; that for `O=C(N/N=C/c1ccccc1O)/C(=C/c1ccccc1)CCO` was 8.09%; that for `Cc1nn(CC(=O)Nc2ccc(N(C)C)cc2)c(C)c1[N+](=O)[O-]` was 13.9%.
`C/C=C/c1ccc([C@@H]2[C@H](CO)N(C(C)=O)[C@H]2CN(CC)C(=O)CN(C)C)cc1`: the inhibition was 9.68%.
For `Cc1ccc(S(=O)(=O)Nc2ccc3c(c2)C(=O)N([C@H](C)CO)C[C@@H](C)[C@H](CN(C)Cc2ccccc2)OCCCC[C@H](C)O3)cc1`, the inhibition is 45.2%.
Turning to `C[C@H]1CN([C@@H](C)CO)S(=O)(=O)c2ccc(C#Cc3ccncc3)cc2O[C@@H]1CN(C)C(=O)Nc1ccc2c(c1)OCO2`, the inhibition is 101% (active).
As to `CC(C)C#Cc1ccc2c(c1)O[C@@H](CN(C)C(=O)NC(C)C)[C@H](C)CN([C@H](C)CO)S2(=O)=O`, the inhibition was -13.2%.
As for `CN(Cc1cccs1)C(=O)CN1C(=O)c2ccccc2S1(=O)=O`, the inhibition is -105%.
The figure for `Cc1ccc(S(=O)(=O)Nc2ccc3c(c2)C(=O)N([C@@H](C)CO)C[C@@H](C)[C@@H](CN(C)Cc2ccc(C(F)(F)F)cc2)OCCCC[C@@H](C)O3)cc1` is 105% (active); for `CCCC#Cc1ccc([C@H]2[C@H](CO)N3CCCCN(S(=O)(=O)CC)C[C@@H]23)cc1` it is -26.1%; for `OC[C@@H]1CN(Cc2cccs2)C[C@H](n2cnc3c(NC4CCCC4)ncnc32)O1` it is -6.69%.
`Cc1ccc(S(=O)(=O)N(C)C[C@H]2Oc3ccc(NS(=O)(=O)c4ccccc4)cc3CC(=O)N([C@@H](C)CO)C[C@H]2C)cc1`: the inhibition was -2.41%.
The figure for `CCN(CC)C(=O)C1=C(C)N(Cc2ccc(OC)cc2)C(=O)C(CC(=O)NCCCCc2ccccc2)C1` (stereo unspecified) is 8.41%; for `Cc1ccc(C(=O)C(=S)N2CCOCC2)cc1` it is 67.2% (active).
Take `Cc1noc(C)c1NC(=O)N(C)C[C@H]1OCCCC[C@H](C)Oc2ccc(NC(=O)Nc3ccccc3)cc2C(=O)N([C@H](C)CO)C[C@@H]1C`: the inhibition was 8.48%.
In the case of `C[C@@H]1CCCCO[C@@H](CN(C)C(=O)CCC(F)(F)F)[C@@H](C)CN([C@H](C)CO)C(=O)c2cc(NC(=O)Nc3ccccc3)ccc2O1`, the inhibition is -44.3%.
The figure for `CCCC#Cc1ccc2c(c1)O[C@@H](CN(C)S(=O)(=O)c1cccc(OC)c1)[C@H](C)CN([C@@H](C)CO)S2(=O)=O` is 60.4% (active); for `CC(=O)Nc1cccc(NC(=O)c2ccc3c(c2)CCN3S(C)(=O)=O)c1` it is -7.18%; for `Cn1cnc(CCNC(=O)C[C@H]2CC[C@@H]3[C@H](COC[C@@H](O)CN3C(=O)Nc3ccc(Cl)cc3)O2)c1` it is -17.8%.
The figure for `O=C(C[C@@H]1CC[C@@H]2[C@H](COC[C@@H](O)CN2C(=O)c2ccccc2F)O1)N1CCOCC1` is 5.42%; for `Cc1ccc(S(=O)(=O)N(C)C[C@@H]2Oc3c(NC(=O)c4ccncc4)cccc3C(=O)N([C@@H](C)CO)C[C@@H]2C)cc1` it is 1.41%.
The value for `CC(=O)N(C)C[C@@H]1Oc2ncc(C#Cc3ccc(F)cc3)cc2C(=O)N([C@H](C)CO)C[C@@H]1C` was -8.23%; that for `C[C@@H]1CN([C@@H](C)CO)S(=O)(=O)c2ccc(/C=C/c3ccccc3)cc2O[C@H]1CN(C)Cc1cccnc1` was 68.6% (active).
Take `O=C(C[C@H]1C[C@H]2c3cc(NC(=O)C4CCC4)ccc3O[C@H]2[C@@H](CO)O1)NCc1ccc(Cl)cc1`: the inhibition was -5.09%.
Consider `CCCC#Cc1ccc2c(c1)O[C@@H](CN(C)C(=O)CC)[C@H](C)CN([C@H](C)CO)S2(=O)=O`, for which the inhibition is -8.15%.
The figure for `O=C(Nc1c(Cl)c(C2CC2)nn1-c1ccccc1)C(Cl)(Cl)Cl` is 12.8%.
With `C/C=C/c1cnc2c(c1)C(=O)N([C@H](C)CO)C[C@H](C)[C@@H](CN(C)C(=O)c1cccc(F)c1)O2`, the inhibition was -7.23%.
The value for `C[C@@H]1CN([C@H](C)CO)C(=O)c2cccc(NS(=O)(=O)c3ccccc3)c2O[C@@H]1CN(C)Cc1ccc(C(=O)O)cc1` was 14.1%; that for `Cc1ccc(S(=O)(=O)N[C@H]2CC[C@H](CC(=O)NCc3ccccc3F)O[C@@H]2CO)cc1` was 3.28%; that for `CN(c1ccccc1)S(=O)(=O)c1cc(C(=O)OCC(=O)N2CCN(C(=O)c3ccco3)CC2)ccc1Cl` was 80.9% (active).
The value for `Cc1ccccc1S(=O)(=O)N[C@@H]1CC[C@@H](CCNS(=O)(=O)c2cccc(F)c2)O[C@H]1CO` was 20.4%; that for `C[C@@H]1CCCCO[C@@H](CN(C)Cc2ccc(C(F)(F)F)cc2)[C@@H](C)CN([C@H](C)CO)C(=O)c2cc(NC(=O)Nc3ccccc3)ccc2O1` was -1.66%.
The figure for `C[C@H]1CCCCO[C@H](CN(C)CC2CCCCC2)[C@@H](C)CN([C@@H](C)CO)C(=O)c2cc(NS(=O)(=O)c3ccc(Cl)cc3)ccc2O1` is 68.9% (active); for `COc1ccccc1NC(=O)N1CCCCN2[C@H](CO)[C@H](c3ccc(C#CC4CC4)cc3)[C@@H]2C1` it is 8.7%.
Turning to `O=C(CCc1c[nH]c2ccccc12)NCCOc1ccccc1`, the inhibition was -5.95%.
`O=C1/C(=C\c2ccc([N+](=O)[O-])cc2)CS(=O)(=O)C/C1=C/c1ccc([N+](=O)[O-])cc1`: the inhibition was 122% (active).
On to `COc1ccccc1NC(=O)N1CC(=O)N2[C@H](CO)[C@H](c3ccc(C#Cc4ccccc4)cc3)[C@H]2C1`, for which the inhibition was -18.8%.
`COc1cccc(CNC(=O)C[C@H]2CC[C@@H](NC(=O)C3CCC3)[C@@H](CO)O2)c1`: the inhibition is -6.76%.
`COCC#Cc1ccc([C@@H]2[C@@H](CO)N3C(=O)CN(C(=O)C4CCOCC4)C[C@@H]23)cc1`: the inhibition was -23.4%.
The value for `O=C(C[C@@H]1CC[C@H]2[C@@H](COC[C@@H](O)CN2S(=O)(=O)c2cccc(Cl)c2)O1)N1CCCCC1` was -3.53%.
As for `COc1ccc(C(=O)NC(=S)NNC(=O)c2c(-c3ccccc3)noc2C)cc1`, the inhibition is 103% (active).
The figure for `CCC(=O)N1C[C@@H](C)[C@@H](OC)CN(C)C(=O)c2ccc(NC(=O)C3CCCCC3)cc2OC[C@@H]1C` is -13.2%.
The figure for `COc1cccc(S(=O)(=O)N2CCCCN3[C@H](CO)[C@H](c4ccc(C#CC5CC5)cc4)[C@H]3C2)c1` is 12.2%.
The value for `COC(=O)CSc1nnc(NC(=O)CCc2ccccc2)s1` was -0.955%.
For `C[C@@H]1CN([C@H](C)CO)C(=O)c2cc(N(C)C)ccc2O[C@@H](C)CCCCO[C@@H]1CN(C)C(=O)CCCN(C)C`, the inhibition was -0.0835%.
In the case of `O=C(Cc1ccccn1)N1[C@@H]2CNc3ccccc3[C@@H]2[C@@H]1CO`, the inhibition is -15.2%.
For the compound `Cc1ccc(S(=O)(=O)Nc2ccc3c(c2)C(=O)N([C@H](C)CO)C[C@H](C)[C@@H](CN(C)Cc2ccccc2)OCCCC[C@H](C)O3)cc1`, the inhibition was -7.59%.
The value for `C[C@@H]1CCCCO[C@@H](CN(C)S(=O)(=O)c2cccs2)[C@@H](C)CN([C@@H](C)CO)C(=O)c2cc(NS(=O)(=O)c3ccc(F)cc3)ccc2O1` was 32%.
The value for `Cc1ccc(-c2cc(C(=O)N/N=C/C=C/c3ccccc3)n[nH]2)o1` was 47.7%; that for `Cc1cc(-c2n[nH]c(=S)n2/N=C/C(Br)=C/c2ccccc2)n[nH]1` was 94% (active).
Take `CC(C)c1cn(CC[C@@H]2CC[C@@H](NC(=O)C3CCC3)[C@@H](CO)O2)nn1`: the inhibition is 2.99%.
The value for `COc1ccc(/C=C/C(=O)OCC(=O)NCc2cccs2)cc1OC` was 72.7% (active); that for `OC[C@@H]1[C@H](c2ccc(C#CC3CC3)cc2)[C@@H]2CN(CCC(F)(F)F)CCCCN12` was -6.92%.
Turning to `CC(C)Cc1nnc(NC(=O)CCc2ccccc2)s1`, the inhibition was -22.6%.
On to `O=C(C[C@H]1CC[C@@H](NC(=O)Nc2cc(F)ccc2F)[C@@H](CO)O1)NCc1ccncn1`, for which the inhibition is 0.809%.
Turning to `C[C@@H]1CN([C@@H](C)CO)C(=O)c2cc(NS(=O)(=O)c3ccccc3)ccc2O[C@@H](C)CCCCO[C@@H]1CN(C)S(=O)(=O)c1cccs1`, the inhibition is 17.1%.
The value for `COc1cccc(S(=O)(=O)N(C)C[C@@H]2Oc3cc(C4=CCCCC4)ccc3S(=O)(=O)N([C@H](C)CO)C[C@H]2C)c1` was 65.8% (active).
For `C[C@H]1CN([C@@H](C)CO)C(=O)c2cccc(NC(=O)c3ccncc3)c2O[C@H]1CN(C)C`, the inhibition is -1.05%.
Take `CN(c1cccc(NC(=O)c2ccc(CN3CCc4ccccc4C3)cc2)c1)S(C)(=O)=O`: the inhibition was 72.6% (active).
The value for `COc1ccc(NC(=O)O[C@H]2[C@H](OC(=O)Nc3ccc4c(c3)OCO4)[C@@H](OC(=O)Nc3ccc4c(c3)OCO4)[C@@H](OC)O[C@@H]2CO)cc1` was 14.1%.
